Source: PubChem (Broad Institute)
These entries were drawn from the full list.
aSyn UTR act – Activators via SNCA 5'UTR binding, MLPCN; alpha-synuclein 5'UTR reporter, activators screen; activity score, % (tested at 7.5 µM), hits read low; 300,000 compounds, 7.1% hits; AID 1814, 2009; in the data active = activity score below about -60%
Numbers stand for hits; - = inactive.

SMILES	aSyn UTR act
CC(=O)Nc1cccc(C(=O)/C=C/c2ccc(Br)cc2)c1	-76
CN(C)CCNc1ncnc2c1sc1nc(N3CCOCC3)c3c(c12)CC(C)(C)SC3	-
CC(=O)Nc1ccc(NC(=O)/C(Cl)=C/c2ccccc2)cc1	-117
CC1CCC(NC(=O)c2cccc(S(=O)(=O)N3CCN(c4ccc(F)cc4)CC3)c2)CC1 (configuration not stated)	-72
COc1ccc(CCC(=O)N2CCc3ccccc32)cc1	-91
Cc1ccc(NC(=O)Nc2ccccc2)nc1	-119
COc1cccc(/C=N/NC(=O)c2[nH]nc3c2CCc2ccccc2-3)c1	-69
O=C(CC(=O)c1ccccc1)Nc1ccccc1C(F)(F)F	-63
CSc1nc(Cl)cc(Nc2ccc(O)cc2)n1	-79
CCN1CCN(c2ccc(NC(=O)c3ccc(Br)o3)cc2)CC1	-91
O=C(CSc1ncnc2c(-c3ccc(Cl)cc3)nsc12)c1ccccc1	-98
CCc1nc(C)c(C(=O)N2CCCC(C(=O)Nc3cccc(-c4cccc(C)c4)c3)C2)o1 (configuration not stated)	-77
O=C(OCc1ccc(Cl)c(Cl)c1)c1ccc[nH]1	-82.5
Cc1cc(C(=O)COC(=O)c2ccc([N+](=O)[O-])o2)c(C)n1CC1CCCO1 (configuration not stated)	-128
Cc1ccc2c(c1)sc(=NC(=O)c1cccs1)n2C	-
O=c1cccccc1NN=C1CCCCC1	-68.8
Oc1ccc(-c2nnc(SCC3CCCCC3)o2)cc1	-131.6
O=C(NC1CCCC1)C1CC(c2ccc(F)cc2)=NO1 (configuration not stated)	-107.7
CCOc1ccc(N2C(=O)C(Cl)=C(Nc3ccccc3O)C2=O)cc1	-184
Cc1csc(C(C#N)C(=O)c2cc3ccccc3o2)n1 (configuration not stated)	-145
CN(/N=C/c1cccnc1)c1cnc2ccccc2n1	-139
COC(=O)c1c(C)[nH]c(C(=O)/C=C/c2ccc(C)cc2)c1C	-73.0
O=C1CCCC/C1=C\Nc1ccc(Cl)cn1	-115.7
O=C(NNC(=S)NC1CCCCC1)c1ccc2c(c1)OCO2	-78
COc1ccccc1/C=C/C=C(\C#N)C(=O)NC(C)c1ccccc1 (configuration not stated)	-74
SMILES	aSyn UTR act
Cc1ccc(O)c(NC(=O)c2ccco2)c1	-66.2
COc1ccc(OCc2cc(C(=O)NCC(C)Oc3cccnc3)no2)c(Cl)c1 (configuration not stated)	-85.0
COc1ccc(OCCCSc2ncccn2)cc1	-168.3
COc1ccc(C(=O)Nc2cc3c(cc2Cl)OCCCO3)cc1	-148
COCn1c(-c2ccc(OC)c(OC)c2)nc2ccccc21	-105.6
CC(=O)Nc1ccc2nc(NC(=O)COc3ccccc3Cl)sc2c1	-69.4
COC(=O)c1ccc(NC(=O)Nc2ccccc2C)cc1	-106.6
Oc1[nH]c2ccccc2c1N=Nc1ccccc1F	-357
COc1ccc(C(=O)O/N=C(\N)c2ccccc2)cc1OC	-180
Oc1ccc(Br)cc1C1Nc2ccccc2S1 (configuration not stated)	-84
Cn1cc(CCNC(=O)c2ccc3nc(Cc4ccccc4F)oc3c2)cn1	-116
O=[N+]([O-])c1cc(-c2nnc(C34CC5CC(CC(C5)C3)C4)o2)cc([N+](=O)[O-])c1	-97
COC(=O)c1ccc(NC(=O)Nc2ccccc2F)cc1	-95.3
C/C(N)=C(/C#N)C(=O)CSc1ccccc1F	-115.0
Cc1ccc(-c2cc(-c3ccc(C)cc3O)[nH]n2)cc1	-160
C/C(=N\NC(=O)Nc1ccccc1)c1ccccc1	-80
CC(/C=N\NC(=O)c1cc(C)oc1C)=C\c1ccccc1	-119
O=C(CSc1ccccc1)Nc1ccc(-c2nc3ccccc3[nH]2)cc1	-171
Cc1ccc(C(=O)Nc2ccc(NC(=O)c3ccco3)c(C)c2)cc1	-67.5
C/C(=N/NC(=O)c1ccccc1)c1ccc(NC(=O)C(F)(F)F)cc1	-69
COC(=O)c1cc(NC(=O)/C=C/c2ccccc2)ccc1O	-141
CC1(C)CCCN(Cc2c(O)ccc3c(=O)c(-c4nc5ccccc5s4)c(N)oc23)C1	-125
O=C(NCCCc1ccccc1)c1cnc2n(c1=O)CCS2	-125
COc1cccc(Nc2nc3ccccc3n3nnnc23)c1	-64.5
O=C(N/N=C/c1ccccc1[N+](=O)[O-])C(=O)N1CCCC1	-72
SMILES	aSyn UTR act
CN(C)c1nc(-c2ccc([N+](=O)[O-])cc2)cs1	-123
Cc1cc(C)cc(OCCn2nnc3ccccc32)c1	-126
Cc1ccc2[nH]c3c(c2c1)CCc1cn[nH]c1-3	-62.4
FC(F)(F)c1cc(-c2ccccn2)nc2cc(-c3ccccc3)nn12	-77.6
O=[N+]([O-])c1ccccc1Nc1nc(-c2cccnc2)cs1	-91
COc1ccc(-c2nnc3sc(C4CCCCC4)nn23)cc1OC	-
O=C(CCCOc1ccc(Cl)cc1Cl)Nc1ccccc1C(=O)O	-83.2
